Mcl1-Noxa inh – Mcl-1/Noxa interaction inhibition. TR-FRET Mcl-1/Noxa peptide binding, 2 h. inhibition, % at 21.7 µM. AID 1022. 220,000 compounds, 1.5% hits;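 active means compounds that cut the protein-peptide binding signal by more than 50% relative to plate controls in a single-dose test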;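 further: His-tagged Mcl-1 with rhodamine Noxa BH3 peptide and terbium anti-His antibody; 0% = Mcl-1 plus Noxa peptide wells and 100% = peptide-only wells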
Target sequence (Q07820 whole entry, looked up): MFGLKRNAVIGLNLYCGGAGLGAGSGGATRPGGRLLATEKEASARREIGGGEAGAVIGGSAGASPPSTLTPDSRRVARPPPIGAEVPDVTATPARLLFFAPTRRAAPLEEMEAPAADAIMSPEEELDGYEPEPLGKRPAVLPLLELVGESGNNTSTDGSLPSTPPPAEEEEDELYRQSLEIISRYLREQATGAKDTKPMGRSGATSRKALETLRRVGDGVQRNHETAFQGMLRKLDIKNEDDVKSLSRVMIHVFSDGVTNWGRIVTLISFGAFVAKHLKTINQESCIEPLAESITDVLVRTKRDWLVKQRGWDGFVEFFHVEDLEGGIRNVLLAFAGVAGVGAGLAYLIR
14-3-3 Bad PPI – disrupts binding of bovine 14-3-3 zeta to phospho-Bad peptide; P63103; TR-FRET 14-3-3zeta/Dy647-pBad peptide displacement, 1 h; inhibition, % at 21.7 µM; 220,000 compounds, 0.71% hits;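 active means inhibition above about 70%, limit read from the data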;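 further: 0% = full 14-3-3 plus peptide FRET controls and 100% = background without 14-3-3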
Target sequence (P63103 whole entry, looked up): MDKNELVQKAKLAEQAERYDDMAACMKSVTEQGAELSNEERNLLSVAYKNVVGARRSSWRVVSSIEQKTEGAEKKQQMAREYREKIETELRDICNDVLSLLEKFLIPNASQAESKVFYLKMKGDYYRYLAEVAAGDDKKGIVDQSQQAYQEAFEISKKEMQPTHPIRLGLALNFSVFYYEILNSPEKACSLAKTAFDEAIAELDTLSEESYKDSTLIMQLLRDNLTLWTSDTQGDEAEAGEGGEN
Arbovirus inh – antivirals against arbovirus infection; arbovirus infection cell-based antiviral screen; inhibition, % at 10 µM; 200,000 compounds, 0.37% hits; AID 1251; in the data active means inhibition above about 30%
Mcl-1 Bim block – disrupts Bim peptide binding to human Mcl-1; AID 1009; 190,000 compounds, 0.1% hits; Bead-based flow cytometry, Bim peptide-Mcl-1 binding; Q07820; inhibition, % at 10 µM; in the data active means inhibition above about 40%;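 further: 0% = no compound tracer wells and 100% = peptide blocker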
Mcl1-Bid inh – disrupts binding of human Mcl-1 to Bid peptide. TR-FRET Mcl-1/Bid-Dy647 peptide binding, 1536-well. inhibition, % at 21.7 µM. 220,000 compounds, 0.97% hits. Q07820;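 active means compounds that cut the binding signal by more than half at the single screening dose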;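 further: His-tagged Mcl-1 with europium anti-His antibody binding Bid BH3 peptide; 0% = Mcl-1 plus peptide wells and 100% = peptide-only wells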
The depositor's hits bear a star; x = not tested or not shown. An excerpt weighted towards active compounds, which were near 3% of everything screened.

SMILES	Mcl1-Noxa inh	14-3-3 Bad PPI	Arbovirus inh	Mcl-1 Bim block	Mcl1-Bid inh
O=C(/C=C/c1ccc(Cl)c([N+](=O)[O-])c1)Nc1ccc(N2CCCC2)cc1	75*	-20	-11	-8	-39
N=C(N)SCc1cn(-c2ccccc2)nc1-c1ccc(Br)cc1	20	75*	-31	1	-19
COc1ccc(NC(=O)c2cncc(Br)c2)cc1S(N)(=O)=O	-14	-16	4	-2	-10
Cc1ccc(S(=O)(=O)CCC(=O)NCc2ccco2)cc1	-4	-11	-3	1	-46
CC1CCN(CCCn2c(=S)[nH]c3c(sc4ccccc43)c2=O)CC1	59*	-11	4	-3	-80
COc1ccc(NC(=O)/C(Cl)=C(/Cl)S(=O)Cc2ccc(Cl)cc2)cn1 (centres undefined)	53*	-4	-34	-9	36
COc1ccc(C(=O)CSc2ccccc2C(=O)O)cc1	10	2	-8	-1	-24
O=c1ccc2[n+]([O-])c3ccc(O)cc3oc-2c1	74*	25	x	x	-74
CCOC(=O)C1C(=O)OC(C)(C)C1C(CC)C(=O)c1c(C)cc(C)cc1C (centres undefined)	-14	9	x	x	-8
Cc1cc(C)n2nc3nc(N4CCCCC4)nc(-c4ccco4)c3c2n1	66*	1	3	1	-23
COc1ccc(NC(=O)CN2C(=O)/C(=C3\SC(=S)N(C4CCS(=O)(=O)C4)C3=O)c3ccccc32)cc1 (centres undefined)	89*	60	x	x	91*
O=c1cc(CN2CCN(Cc3ccccc3)CC2)c2cc(Cl)ccc2o1	11	4	12	1	-11
O=C1CC(c2ccccc2)CC(O)=C1C=NCc1ccc(Cl)cc1 (centres undefined)	7	6	2	-1	-21
Cc1ccc(-c2ccc(/C=C3\C(=O)ON=C3c3ccccc3)o2)c([N+](=O)[O-])c1	x	17	-38	-5	23
CCc1nnc(NS(=O)(=O)c2ccc(N3C(=O)c4ccc(C(=O)O)cc4C3=O)cc2)s1	3	-4	1	2	-17
CC1=CN2C(=N)/C(=C/c3ccco3)C(=O)N=C2S1	26	-4	-14	-2	-30
COc1ccccc1/C=C(/NC(=O)c1ccc(Cl)cc1Cl)C(=O)O	4	85*	-3	-2	-33
CSc1nc2nc(-c3ccccc3)cc(=O)n2[nH]1	-9	79*	0	5	-4
S=C(NCC1CC1)N/N=C/c1ccccc1Cl	23	-6	x	x	-18
O=C(Cc1cccs1)N/N=C/C=C/c1ccco1	70*	-2	6	-3	-30
Cc1ccc(C(=O)NCC(=O)N2CCN(c3ncccn3)CC2)s1	19	8	5	0	65*
O=S(=O)(c1ccccc1)N1CCN(c2ccnc3cc(Cl)ccc23)CC1	10	71*	5	-2	6
CC(=O)Nc1ccc2cc3ccc(NC(C)=O)cc3nc2c1	59*	6	x	x	1
COc1ccc(-c2nc3ccccc3c(=O)n2CCOc2c(C)cccc2C)cc1	-5	-6	7	-21	0
Cc1ccc(NC(=O)CCNC(=O)c2ccco2)cc1F	16	-5	8	0	-19
SMILES	Mcl1-Noxa inh	14-3-3 Bad PPI	Arbovirus inh	Mcl-1 Bim block	Mcl1-Bid inh
N#CC(C#N)=C1c2cc(S(N)(=O)=O)ccc2-c2ccc(S(N)(=O)=O)cc21	50	81*	5	-5	29
O=C(O)c1ccccc1/C=N/NC(=O)c1cc(-c2ccco2)nc2ccccc12	99*	70	x	x	27
O=[N+]([O-])c1ccc(O)c(/C=N/Nc2ccc(Cl)nn2)c1	79*	-12	-17	1	-4
CC(C)COC(=O)NC1c2ccccc2Oc2ccccc21	-1	-1	x	x	-6
Cc1cc(C)c(N)c(C(=O)O)c1	13	58	x	x	61*
COc1ccc(C(=S)N2CCN(c3cccc(Cl)c3)CC2)cc1	10	14	x	x	-40
Cc1ccccc1/C=N/Nc1nc2ccccc2[nH]1	13	-8	4	-2	-30
CCc1ccc2c(c1)/C(=N/OC)C(=O)N2	9	-1	-7	0	-36
O=C1C2CC=C(Cl)CC2C(=O)N1CCCCCCN1C(=O)C2CC=C(Cl)CC2C1=O (centres undefined)	55*	11	0	1	-27
COc1cc(/C=C(\C#N)c2nc3c(s2)CCCC3)ccc1O	51*	37	-13	0	29
CC(C)C(=O)NC(=S)Nc1ccc(S(=O)(=O)N2CCN(C)CC2)cc1	-4	6	5	-6	-35
COc1cc(OC)cc(-c2cc3nc(C)c(CCC(=O)NC(C)CCc4ccco4)c(C)n3n2)c1 (centres undefined)	x	x	-14	2	x
O=C(Nn1c(SCc2cccc([N+](=O)[O-])c2)nc2ccccc2c1=O)c1ccccc1	7	22	39*	-3	-14
CN(C)S(=O)(=O)c1ccc(C(=O)NCC(=O)N/N=C/c2ccccc2Cl)cc1	3	-1	12	0	-16
COc1cccc2c(=O)c3cccc(N)c3[nH]c12	74*	2	-6	1	-29
CCN1C(=O)/C(=C\C=C2/C=CC=CN2CC)SC1=S	-22	-26	-12	-5	-33
O=C(C1=C(O)C(=O)N(c2ncccn2)C1c1ccc(Cl)c(Cl)c1)c1ccco1 (centres undefined)	34	39	5	-5	45
Cc1ccc2[nH]c3c(c2c1)CCNC3=O	7	-2	0	-13	-53
Cc1ccc(Nc2nc(C)cs2)cc1	12	-9	-4	29	-48
Cc1ccc(/C=C2/SC(=O)NC2=S)o1	77*	6	4	0	-55
Cc1cccc(N=C2NC(=O)/C(=C3/C(=O)N(C)c4ccccc43)S2)c1C	44	19	43*	-1	-11
O=C(NC(=S)NCC1CCCO1)c1ccccc1[N+](=O)[O-] (centres undefined)	-2	-5	5	0	-15
CCOC(=O)c1c(C)oc2cc(Br)c(OC(=O)N3CCOCC3)cc12	-2	4	-4	-1	92*
CC(C)CCn1c(S(=O)(=O)O)nc2ccccc21	15	75*	4	0	8
COc1ccccc1/C=C(/C(=O)OCC(=O)Nc1ccc(N(C)C)cc1)c1ccccc1	69*	-11	-4	-3	-53
CCC(=O)N=c1ccn(C2=Nc3ccccc3NC2=C(C#N)C#N)cc1	22	-1	x	x	-12
CC(=O)c1cnc2n(c1=O)CCS2	33	14	6	-3	21
CN(C)c1ccc(C(CNC(=O)c2ccccc2)c2c[nH]c3ccccc23)cc1 (centres undefined)	68*	3	-5	-2	-1
